According to PubChem BioAssay (EPA / NIEHS):
Inconclusive results are not listed. Some structures have more than one record in an assay (separate samples or runs), and their calls can disagree. Active and inactive are the calls of the source. How the source made its calls, unless noted: active means hit-call score of the fitted dose curve at least 0.9, where 1 is the maximum; inactive means score below 0.9.

Legend:
[1] = read-out: Interleukin-1 alpha (IL1a), IL1A (gene 3552); assay: BSK_LPS_IL1a: BioMAP Diversity Plus: LPS Assay for Interleukin-1 alpha (IL1a) Biomarker Activity (AID 2283080); details: primary human HUVEC with PBMC; actives raise or lower the signal
Outline: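 HUVEC/PBMC co-culture, LPS system; 24 h after dosing; IL-1a by ELISA; gain or loss of signal fitted bidirectionally vs DMSO baseline.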

[2] = read-out: Monocyte Chemoattractant Protein-1 (MCP1), CCL2 (gene 6347); assay: BSK_LPS_MCP1: BioMAP Diversity Plus: LPS Assay for Monocyte Chemoattractant Protein-1 (MCP1) Biomarker Activity (AID 2283081); details: primary human HUVEC with PBMC; actives raise or lower the signal;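 on AC50: secreted MCP-1 protein quantified by ELISA in culture supernatant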
Outline: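 ELISA read-out of MCP-1 after 24 h chemical dosing of a human umbilical vein endothelial cell/peripheral blood mononuclear cell co-culture stimulated with LPS. Gain or loss of signal fitted relative to DMSO controls.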

[3] = read-out: Tissue Factor, F3 (gene 2152); assay: BSK_LPS_TissueFactor: BioMAP Diversity Plus: LPS Assay for Tissue Factor Biomarker Activity (AID 2283084); details: primary human HUVEC with PBMC; actives raise or lower the signal
Outline: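 HUVEC/PBMC co-culture, LPS-activated; CD142 ELISA read 24 h post-dose; bidirectional curve fit vs DMSO negative control.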

[4] = read-out: Tumor necrosis factor (Homo sapiens) (UniProt P01375); assay: BSK_LPS_TNFa: BioMAP Diversity Plus: LPS Assay for Tumour Necrosis Factor alpha (TNFa) Biomarker Activity (AID 2283085); details: primary human HUVEC with PBMC; actives raise or lower the signal;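 on AC50: TNFa protein level quantified by ELISA in the co-culture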
Outline: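 ELISA-based TNFa endpoint in a human endothelial–PBMC co-culture sampled 24 h post-exposure. Curves were fitted in both directions using DMSO as baseline of activity.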

[5] = read-out: Vascular cell adhesion molecule 1 (VCAM1), VCAM1 (gene 7412); assay: BSK_LPS_VCAM1: BioMAP Diversity Plus: LPS Assay for Vascular cell adhesion molecule 1 (VCAM1) Biomarker Activity (AID 2283086); details: primary human HUVEC with PBMC; actives raise or lower the signal
Outline: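 Measured by ELISA: VCAM-1 in LPS-activated HUVEC/PBMC co-cultures 24 h after treatment. Values reflect bidirectional fitting with DMSO as baseline.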

[6] = read-out: CD38, CD38 (gene 952); assay: BSK_SAg_CD38: BioMAP Diversity Plus: SAg Assay for CD38 Biomarker Activity (AID 2283087); details: primary human HUVEC with PBMC; actives raise or lower the signal
Outline: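 Measures CD38 on a human endothelial/PBMC co-culture driven by SEB and TSST-1, 24 h after compound exposure, using ELISA with fluorescence detection; DMSO defines baseline for bidirectional curve fitting.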

[7] = read-out: CD69, CD69 (gene 969); assay: BSK_SAg_CD69: BioMAP Diversity Plus: SAg Assay for CD69 Biomarker Activity (AID 2283089); details: primary human HUVEC with PBMC; actives raise or lower the signal;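 on AC50: cell surface CD69 protein quantified by ELISA with fluorescence detection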
Outline: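 HUVEC co-cultured with PBMC were dosed with chemical, and CD69 was measured by ELISA with fluorescence read-out 24 h later. Bidirectional curve fitting used DMSO as negative control and activity baseline.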

[8] = read-out: Monocyte Chemoattractant Protein-1 (MCP1), CCL2 (gene 6347); assay: BSK_SAg_MCP1: BioMAP Diversity Plus: SAg Assay for Monocyte Chemoattractant Protein-1 (MCP1) Biomarker Activity (AID 2283090); details: primary human HUVEC with PBMC; actives raise or lower the signal
Outline: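 Values derive from bidirectional fitting of ELISA-measured MCP1 against DMSO controls. Readings were taken 24 h after dosing human vascular endothelial cells co-cultured with peripheral blood mononuclear cells under superantigen stimulation.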

[9] = read-out: E-selectin (Homo sapiens) (UniProt P16581); assay: BSK_SAg_Eselectin: BioMAP Diversity Plus: SAg Assay for Eselectin Biomarker Activity (AID 2283091); details: primary human HUVEC with PBMC; actives raise or lower the signal
Outline: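 E-selectin ELISA readout at 24 h post-dosing in human umbilical vein endothelial cell/PBMC co-culture; gain or loss of signal fitted relative to DMSO baseline.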

[10] = read-out: Monokine induced gamma interferon (MIG), CXCL9 (gene 4283); assay: BSK_SAg_MIG: BioMAP Diversity Plus: SAg Assay for Monokine induced gamma interferon (MIG) Biomarker Activity (AID 2283092); details: primary human HUVEC with PBMC; actives raise or lower the signal
Outline: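 HUVEC plus human PBMC co-culture, chemicals dosed and MIG (CXCL9) quantified by ELISA at 24 h. Bidirectional curve fitting against DMSO as negative control and baseline, so both gain and loss of signal count as activity.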

[11] = BSK_SAg_PBMCCytotoxicity: PBMC Cytotoxicity Assessment in the BioMAP Diversity Plus: SAg Assay (AID 2283093); details: primary human HUVEC with PBMC;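 further: PBMC viability measured as Alamar Blue reduction fluorescence at 546/580 nm; fitted both ways against DMSO so a hit may be loss or gain of signal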;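 on AC50: PBMC superantigen activated with SEB plus TSST-1 one hour after compound addition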
Outline: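 Alamar Blue reduction (6 h, 546/580 nm) reports PBMC cytotoxicity after 90 h superantigen activation (SEB, TSST-1; 20 ng/mL final each) with 1 h compound pre-treatment. Gain or loss of signal fitted versus DMSO.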

[12] = read-out: Interleukin-8 (IL8), CXCL8 (gene 3576); assay: BSK_SAg_IL8: BioMAP Diversity Plus: SAg Assay for Interleukin-8 (IL8) Biomarker Activity (AID 2283094); details: primary human HUVEC with PBMC; actives raise or lower the signal
Outline: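 Primary human endothelial cells with PBMC, exposed 24 h; IL-8 determined by ELISA, analysed bidirectionally relative to DMSO.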

[13] = BSK_SAg_Proliferation: Cell Proliferation Assessment in the BioMAP Diversity Plus: SAg Assay (AID 2283095); details: primary human HUVEC with PBMC;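 further: relative cell number as total protein by SRB absorbance in sub-confluent culture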
Outline: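 A human primary co-culture of umbilical vein endothelium and blood mononuclear cells receives compound; relative cell number is quantified at 96 h by SRB staining and 560 nm absorbance, with DMSO-referenced bidirectional curve fitting.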

[14] = BSK_SAg_SRB: Viability Assessment in the BioMAP Diversity Plus: SAg Assay (AID 2283096); details: primary human HUVEC with PBMC;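 further: cells read one day after compound addition; hits may be either gain or loss of signal compared with DMSO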
Outline: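 This overt-cytotoxicity endpoint quantifies protein in human endothelial/PBMC co-cultures at 24 h using SRB absorbance (560 nm) after trichloroacetic acid fixation. Values reflect signal change from the DMSO negative control, fitted bidirectionally.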

[15] = BSK_LPS_PGE2: BioMAP Diversity Plus: LPS Assay for Prostaglandin E2 (PGE2) Biomarker Activity (AID 2283082); details: primary human HUVEC with PBMC; actives raise or lower the signal;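 on AC50: secreted prostaglandin E2 measured by ELISA in LPS-stimulated co-culture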
Outline: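 Primary human endothelial cells and blood mononuclear cells, co-cultured with LPS, receive test chemical; PGE2 ELISA follows at 24 h, with SRB-stained parallel cultures flagging cytotoxicity.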

[16] = read-out: CD40, CD40 (gene 958); assay: BSK_SAg_CD40: BioMAP Diversity Plus: SAg Assay for CD40 Biomarker Activity (AID 2283088); details: primary human HUVEC with PBMC; actives raise or lower the signal
Outline: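 HUVEC/PBMC co-culture, 24 h post-dose; CD40 by ELISA, fluorescence intensity; bidirectional fit vs DMSO negative control.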

[17] = biological target: human CYP19A1, CYP19A1 (gene 1588) (UniProt P11511); assay: NVS_ADME_hCYP19A1: NovaScreen (NVS) CYP450-related Enzyme Activity (ADME) Assay for human CYP19A1 (AID 2283098; active means hit-call score of the fitted dose curve at least 0.9, where 1 is the maximum;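 on AC50: potency for inhibitors seen as loss of fluorescent enzyme signal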)
Sequence of human CYP19A1, CYP19A1 (gene 1588) (P11511 whole entry, looked up): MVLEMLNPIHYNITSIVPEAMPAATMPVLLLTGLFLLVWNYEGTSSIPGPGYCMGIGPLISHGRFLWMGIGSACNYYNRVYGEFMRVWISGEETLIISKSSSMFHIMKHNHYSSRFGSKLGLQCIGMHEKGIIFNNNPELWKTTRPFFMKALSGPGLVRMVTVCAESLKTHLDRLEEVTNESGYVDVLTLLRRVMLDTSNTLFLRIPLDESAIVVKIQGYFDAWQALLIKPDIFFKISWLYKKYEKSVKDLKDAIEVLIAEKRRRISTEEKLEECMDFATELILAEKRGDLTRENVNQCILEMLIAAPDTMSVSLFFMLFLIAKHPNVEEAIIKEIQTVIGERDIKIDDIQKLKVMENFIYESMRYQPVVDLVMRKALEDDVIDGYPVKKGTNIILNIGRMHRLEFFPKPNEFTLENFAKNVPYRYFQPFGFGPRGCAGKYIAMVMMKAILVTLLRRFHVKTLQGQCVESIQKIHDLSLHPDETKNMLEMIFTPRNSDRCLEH
Outline: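 Compounds were first screened at 10 uM in duplicate against purified enzyme, with a fluorogenic substrate and fluorescence intensity detection after 0.5 h. Inhibition appears as reduced signal against acetonitrile control.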

[18] = biological target: human CYP1A1, CYP1A1 (gene 1543) (UniProt P04798); assay: NVS_ADME_hCYP1A1: NovaScreen (NVS) CYP450-related Enzyme Activity (ADME) Assay for human CYP1A1 (AID 2283100; active means hit-call score of the fitted dose curve at least 0.9, where 1 is the maximum)
Sequence of human CYP1A1, CYP1A1 (gene 1543) (P04798 whole entry, looked up): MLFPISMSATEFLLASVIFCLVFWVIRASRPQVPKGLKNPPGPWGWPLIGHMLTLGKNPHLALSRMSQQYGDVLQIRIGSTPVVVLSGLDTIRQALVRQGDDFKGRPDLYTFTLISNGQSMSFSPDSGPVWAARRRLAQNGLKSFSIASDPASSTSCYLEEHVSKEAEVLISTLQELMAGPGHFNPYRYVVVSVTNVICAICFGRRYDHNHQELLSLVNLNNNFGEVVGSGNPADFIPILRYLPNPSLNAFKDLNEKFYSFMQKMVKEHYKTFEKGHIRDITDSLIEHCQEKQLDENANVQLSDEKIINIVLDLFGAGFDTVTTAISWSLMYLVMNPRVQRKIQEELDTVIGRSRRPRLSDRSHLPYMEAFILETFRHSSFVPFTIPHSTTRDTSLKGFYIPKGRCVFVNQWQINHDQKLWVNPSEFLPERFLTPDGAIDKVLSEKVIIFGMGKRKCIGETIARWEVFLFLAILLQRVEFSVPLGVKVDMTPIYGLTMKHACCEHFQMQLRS
Outline: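 Read-out: fluorescence intensity from enzymatic turnover of substrate by recombinant CYP1A1, loss of signal indicating inhibition. Incubation 1 h post-dose. Primary single-point 10 uM in duplicate; actives rerun singly with top concentration 20 uM.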

[19] = read-out: Macrophage colony-stimulating factor (MCSF), CSF1 (gene 1435); assay: BSK_LPS_MCSF: BioMAP Diversity Plus: LPS Assay for Macrophage colony-stimulating factor (MCSF) Biomarker Activity (AID 2283083); details: primary human HUVEC with PBMC; actives raise or lower the signal
Outline: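 HUVEC + PBMC co-culture (human primary), 24 h post-dose; M-CSF by ELISA; gain/loss of signal fitted bidirectionally vs DMSO baseline.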

[20] = biological target: human CYP2A6, CYP2A6 (gene 1548) (UniProt P11509); assay: NVS_ADME_hCYP2A6: NovaScreen (NVS) CYP450-related Enzyme Activity (ADME) Assay for human CYP2A6 (AID 2283099; active means hit-call score of the fitted dose curve at least 0.9, where 1 is the maximum)
Sequence of human CYP2A6, CYP2A6 (gene 1548) (P11509 whole entry, looked up): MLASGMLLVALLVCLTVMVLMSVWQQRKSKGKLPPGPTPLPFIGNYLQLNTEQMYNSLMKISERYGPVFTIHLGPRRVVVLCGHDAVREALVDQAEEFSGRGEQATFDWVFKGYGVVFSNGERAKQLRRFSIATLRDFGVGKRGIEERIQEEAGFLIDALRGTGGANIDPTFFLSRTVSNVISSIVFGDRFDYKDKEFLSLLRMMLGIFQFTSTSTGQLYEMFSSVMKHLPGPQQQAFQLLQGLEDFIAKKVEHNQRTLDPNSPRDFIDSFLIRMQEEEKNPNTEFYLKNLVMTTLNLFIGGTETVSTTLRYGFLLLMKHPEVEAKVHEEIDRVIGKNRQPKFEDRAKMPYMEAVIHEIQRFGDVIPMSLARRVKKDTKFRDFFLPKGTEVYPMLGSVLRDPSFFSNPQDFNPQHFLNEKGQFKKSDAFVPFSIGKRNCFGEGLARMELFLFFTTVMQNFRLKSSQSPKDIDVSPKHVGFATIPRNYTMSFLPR
Outline: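 Insect-cell-expressed human CYP2A6 enzyme activity measured by fluorescence intensity 0.5 hour post-dosing. Compounds screened at 10 uM in duplicate, then hits tested singly in concentration series (max 20 uM); acetonitrile baseline.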

Measured: AC50

Sequence of Tumor necrosis factor (Homo sapiens) (P01375 whole entry, looked up): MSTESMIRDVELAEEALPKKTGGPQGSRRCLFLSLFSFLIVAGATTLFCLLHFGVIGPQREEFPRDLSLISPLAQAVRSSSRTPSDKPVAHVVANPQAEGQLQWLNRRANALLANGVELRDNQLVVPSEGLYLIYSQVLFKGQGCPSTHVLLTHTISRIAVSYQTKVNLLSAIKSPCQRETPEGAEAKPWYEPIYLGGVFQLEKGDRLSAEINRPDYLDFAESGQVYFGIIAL
Sequence of E-selectin (Homo sapiens) (P16581 whole entry, looked up): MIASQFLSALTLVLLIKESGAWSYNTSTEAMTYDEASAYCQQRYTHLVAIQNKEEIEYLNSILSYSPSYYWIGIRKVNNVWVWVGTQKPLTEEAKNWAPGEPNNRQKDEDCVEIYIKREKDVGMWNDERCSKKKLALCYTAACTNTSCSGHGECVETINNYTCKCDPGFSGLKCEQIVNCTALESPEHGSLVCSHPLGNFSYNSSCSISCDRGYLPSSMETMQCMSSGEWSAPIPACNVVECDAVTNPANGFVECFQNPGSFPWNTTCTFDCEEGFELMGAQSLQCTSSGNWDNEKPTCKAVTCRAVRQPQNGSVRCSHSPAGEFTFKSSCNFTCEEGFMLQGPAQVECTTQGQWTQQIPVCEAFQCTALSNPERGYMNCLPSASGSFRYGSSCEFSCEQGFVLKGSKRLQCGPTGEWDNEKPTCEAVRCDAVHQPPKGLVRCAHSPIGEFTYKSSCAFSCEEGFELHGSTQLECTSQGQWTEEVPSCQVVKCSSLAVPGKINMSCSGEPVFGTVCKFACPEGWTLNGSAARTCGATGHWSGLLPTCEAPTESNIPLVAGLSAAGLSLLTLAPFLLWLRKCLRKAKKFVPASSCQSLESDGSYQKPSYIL

CN(C)[C@@H]1C(=O)C(C(N)=O)=C(O)[C@@]2(O)C(=O)C3=C(O)c4c(O)cccc4[C@@](C)(O)[C@H]3[C@H](O)[C@@H]12
inactive: [1] | [2] | [3] | [4] | [5] | [6] | [7] | [8] | [9] | [10] | [11] | [12] | [13] | [14]
active: [4] 14.7 µM | [7] 5.09 µM

COc1cc(OC)nc(Sc2cccc(Cl)c2C(=O)O)n1
not listed: [15] | [16] | [17] | [18] | [19] | [20]
inactive: all other assays above

CNc1cnn(-c2cccc(C(F)(F)F)c2)c(=O)c1Cl
active: [6] 9.82 µM | [16] 11.7 µM | [7] 29.1 µM | [9] 19.2 µM | [11] 7.99 µM | [12] 10.9 µM | [18] 6.11 µM
not listed: [1] | [19] | [20]
inactive: all other assays above

O=c1ccc(=O)[nH][nH]1
not listed: [16] | [17] | [18] | [19] | [20]
inactive: all other assays above

CCOP(=S)(OCC)SCCSCC
not listed: [16] | [17] | [18] | [19] | [20]
inactive: all other assays above

CCCSP(=O)(OCC)Oc1ccc(Br)cc1Cl (configuration not stated)
active: [4] 35.3 µM | [6] 30.5 µM | [7] 27.8 µM | [9] 25.5 µM | [10] 36.5 µM | [11] 32.9 µM | [12] 26.3 µM | [13] 29.3 µM | [14] 11.7 µM
inactive: [1] | [2] | [19] | [3]

CNC(=O)ON=C(C)SC
active: [15] 0.564 µM
not listed: [16] | [18] | [19] | [20]
inactive: all other assays above

CC(C)[C@H](C(=O)O[C@H](C#N)c1cccc(Oc2ccccc2)c1)c1ccc(Cl)cc1
active: [9] 12.3 µM | [11] 4.84 µM | [13] 12 µM
not listed: [15] | [18] | [20]
inactive: all other assays above

CCCOCC(=Nc1ccc(Cl)cc1C(F)(F)F)n1ccnc1
active: [1] 31.8 µM | [2] 33.3 µM | [19] 20.9 µM | [3] 29.2 µM | [4] 31.3 µM | [5] 29 µM | [16] 18.1 µM | [7] 18.9 µM | [8] 26 µM | [9] 11.6 µM | [10] 32.4 µM | [11] 31 µM | [12] 15.9 µM | [13] 24.5 µM | [14] 27.9 µM | [17] 0.999 µM | [18] 4.18 µM
inactive: [15] | [20]
